Bioassay records as filed in PubChem.
This excerpt belongs to a sample that is enriched for hits.
Pf Dd2 growth – qHTS Primary assay for Inhibitors of Plasmodium falciparum Dd2 growth in vitro. P. falciparum Dd2 growth, SYBR Green, 72 h. Potency, µM (titrated, usually from 28.9 µM), inactives show top-dose activity, negative = inhibition, most hits filed as inhibitors. 120,000 compounds, 4.3% hits. AID 1347417, 2020; active means well fitted inhibition curve with a large enough effect;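 further: plate controls were DMSO vehicle for no effect and reference drug for full effect; nearly all actives have a fitted effect of over 65% in size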
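Infected erythrocytes (Dd2, 0.3% parasitemia, 2.5% hematocrit final) are added to compound in RPMI-1640/Albumax II medium, grown 72 h at 37C in low oxygen, then lysed with saponin/Triton-X containing SYBR Green and read by fluorescence.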
The depositor's hits bear a star; i = inactive; [ ] = dose if it differs, or a comment. Potency means the concentration at half of the fitted maximal effect.

SMILES	Pf Dd2 growth
COc1ccc(S(=O)(=O)c2c(O)c3ccc(C(=O)NCc4ccc(F)cc4)cc3[nH]c2=O)cc1	-17%
COc1cccc(N2C(=O)CSC23C(=O)N(Cc2ccccc2F)c2ccccc23)c1 (stereo not given)	-19%
O=C(NC1CCCC1)C1CCN(C(=O)N2CC3CC(C2)[C@H]2CCCC(=O)N2C3)CC1 (stereo not given in full)	-21%
CN1CCC2(CCCN(Cc3cc4n(n3)CCCNC4)C2)C1 (stereo not given)	1%
O=C(C1CCCCC1)N1CCCC2(CC(c3ccccc3)=NO2)C1 (stereo not given)	-2%
Cc1ccc(-c2n[nH]c3c2C(c2cccs2)N(c2ccc(Cl)cc2)C3=O)cc1 (stereo not given)	11µM*
O=C(CC1CCCC1)N1CCC(Nc2cccnc2)C1 (stereo not given)	i[5.79 µM]
COCCC(=O)N[C@@H]1CN(C)C[C@H]1CN(C)C	16%
CCc1cccc(NS(=O)(=O)c2ccc3c(c2)CC(C)N3C(=O)C2CC2)c1 (stereo not given)	-16%
COc1ccc(NC(=O)CN2C(=O)CN=C(c3ccccc3)c3ccccc32)c(OC)c1	i
Cc1noc(C2CC3(CCN(C(=O)C(C)C)CC3)CN2C)n1 (stereo not given)	21%
CNC(=O)N1CCC(n2c(C)cnc2-c2cccnc2)CC1	19%
O=C(Cc1ccccc1Cl)Nc1cccc(-c2nnc3n2CCCC3)c1	7.1µM*
CCCN1C(=O)CCc2cc(NC(=O)Cc3c(F)cccc3Cl)ccc21	i
CCCS(=O)(=O)N1CCC2(CC1)C(OC)CN2c1cccc(F)c1 (stereo not given)	i
COCCNc1ncccc1-c1noc([C@@H]2CCCN2Cc2ccc(C(=O)O)cc2)n1	i
COc1ccc(Nc2c(-c3cccc(O)c3)nc3cnccn23)cc1	i
Cc1ccc(CN2CC[C@H](c3nc4ccc(C(F)(F)F)cc4[nH]3)C2)cc1	11µM*
CN(CC1CCOC1)S(=O)(=O)Cc1ccc(Cl)cc1 (stereo not given)	26%[5.79 µM]
Cn1c(C(=O)N2CCC(C(=O)NCCc3ccc(S(N)(=O)=O)cc3)CC2)cc2sccc21	1%
O=c1cc(N2CCOCC2)oc2c(NCc3cnccn3)nccc12	-21%[44.1 µM]
O=C(NC1CCN(c2cc(-c3cccs3)[nH]n2)C1)c1ccc2[nH]ccc2c1 (stereo not given)	i
CC(=O)c1ccc(NC(=O)Cn2cccc2-c2nc(-c3ccc4c(c3)OCO4)no2)cc1	6%
O=C(NC1(C(F)(F)F)NC(=O)N(CCc2ccccc2)C1=O)c1ccc(Cl)cc1 (stereo not given)	i
CCN(CC)C(=O)Cn1c(=O)n(CCCCCC(=O)NCc2ccc(C)cc2)c(=O)c2sccc21	i
SMILES	Pf Dd2 growth
O=C(NCCOc1ccccc1)C1CNCCO1 (stereo not given)	-4%
Cc1ccsc1CN1CCc2nc(N(C)C)[nH]c(=O)c2CC1	-27%[5.79 µM]
COc1ccc(C(=O)NC2CCN(c3cc(-c4ccc(OC)cc4)[nH]n3)C2)cc1 (stereo not given)	-10%
Cn1cc(NC(=O)CC[C@H]2NC(=O)c3ccccc3NC2=O)cn1	0%
O=C1NC2(CCN(CC3CC3)CC2)COc2ccccc21	-22%[44.1 µM]
Cc1cn2nnc(C(=O)N3CCC(C(=O)NCc4ccccc4Cl)CC3)c2c(=O)[nH]1	-8%
COc1ccccc1N1CCN(C(=O)c2cnc(N3CCOCC3)c3ccccc23)CC1	-17%
COc1ccccc1-c1cc([C@H]2CN3CC[C@H]2C[C@@H]3COC(=O)NC(C)C)nc(C)n1	-12%[44.1 µM]
CSCC(=O)N[C@@H]1CN(Cc2cccnc2)C[C@H]1CN(C)C	59%
COc1cccc(CN2C[C@@H]3C(C(=O)O)[C@@H]3C2)c1OCCn1ccnc1 (stereo not given in full)	i
COCCN1CC2(CCCN(C(=O)c3cc(-c4ccsc4)n[nH]3)C2)CCC1=O (stereo not given)	-18%
COc1ccc(N(CC(=O)NCCc2ccc(C)cc2)S(=O)(=O)c2c(C)nn(C)c2C)cc1	-6%
Cc1ccc(CN2COc3ccc4c(-c5ccccc5)cc(=O)oc4c3C2)cc1	0.71µM*
Cc1ccc(-c2nc(C3CC(=O)N(C4CCCCC4)C3)no2)cc1 (stereo not given)	55%
CC1(C)C[C@@H]2C[C@@](C)(CN2C(=O)c2coc(COc3ccc4c(c3)OCO4)n2)C1	-2%
CCOc1ccc(N(CC)C(=O)c2nn(-c3ccc(OC)cc3)c(=O)c3c2c2ccccc2n3C)cc1	4µM*
COc1cc(-c2[nH]ncc2CN2CCN(c3ccc(Cl)cn3)CC2)cc(OC)c1OC	-2%
Cc1nnc2n1CCC(N(C)C(=O)CCc1c[nH]c3ccccc13)CC2 (stereo not given)	i
CCN1c2cc(C(=O)N3CCCCC3)ccc2C(=O)N2CCCCCC21 (stereo not given)	i
COc1ccc(C2(C(=O)N3CCN(C(=O)N4CC5CC(C4)[C@H]4CCCC(=O)N4C5)CC3)CC2)cc1 (stereo not given in full)	-8%
O=C(Cc1ccc(NC(=O)N2CCSc3ncccc32)cc1)NCc1cccc(Cl)c1	7%
CS(=O)(=O)N1C[C@@H]2C[C@H]1C(=O)N(Cc1ccc(OC(F)(F)F)cc1)c1ccccc1O2	-21%
CC(C)(C)c1ccc(C(=O)Nc2nc3c(s2)C[C@@H]2[C@](C)(CO)[C@H](O)CC[C@@]2(C)[C@@H]3CC(=O)N2CCC(C(N)=O)CC2)cc1	11µM*
